DAX1 inh-1 – inhibits human nuclear receptor DAX1. HEK293 Gal4-DAX1 luciferase reporter, luminescence. inhibition, % at 6.75 µM. hit rate 0.99% among 340,000. AID 504766;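 active means inhibition above the mean over all tested compounds plus 3 SD, cut at about 4.2% in these data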;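 further: 0% = DAX1-transfected cells with DMSO and 100% = empty-vector control cells with DMSO; inhibition shows as a rise in luminescence from relieved DAX1 repression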
Target sequence (P51843 207-470 limits assumed): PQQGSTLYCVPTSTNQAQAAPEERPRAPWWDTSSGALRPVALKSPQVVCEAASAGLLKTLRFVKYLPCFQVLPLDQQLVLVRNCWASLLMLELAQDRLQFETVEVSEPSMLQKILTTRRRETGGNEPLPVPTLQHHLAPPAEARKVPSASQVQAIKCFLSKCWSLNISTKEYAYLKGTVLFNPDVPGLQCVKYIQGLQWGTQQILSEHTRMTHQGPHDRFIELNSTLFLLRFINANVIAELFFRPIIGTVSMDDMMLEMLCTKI
ssDAF-12 act – activators of S. stercoralis DAF-12 nuclear receptor; HEK293 ssDAF-12/GRIP1 lit1-tk-luc reporter, luminescence; % of 3 µM dafachronic acid response; activation, % at 6.8 µM; hit rate 1% among 370,000;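 active means activation above the mean over all tested compounds plus 3 SD, cut at about 0.9% in these data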;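 further: 0% = DMSO-only wells and 100% = 3 µM delta7-dafachronic acid wells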
DAX1 inh-2 – inhibitors of DAX1 repression of SF-1 activated StAR promoter | HEK293T StAR-luciferase reporter, SF-1/DAX-1 repression relief | inhibition, % at 6.8 µM | hit rate 1.1% among 370,000 | AID 652010;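 active means inhibition above the mean over all tested compounds plus 3 SD, cut at about 3.6% in these data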;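 further: 0% = DAX-1 cells with DMSO and 100% = cells lacking DAX-1 with DMSO; higher inhibition means more luminescence from relief of DAX-1 repression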
hgDAF-12 ag – agonists of H. glycines DAF-12 nuclear receptor | HEK293 GAL4-hgDAF12 UAS-luciferase reporter, agonist luminescence; normalized to butyrate control | activation, % at 6.8 µM | hit rate 1.8% among 370,000 | AID 687014;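 active means activation above a cutoff set at the mean of all screened compounds plus 3 SD, cut at about 10% in these data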;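 further: 0% = DMSO wells and 100% = sodium butyrate wells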
hcDAF12 agonist – activates DAF-12 receptor from parasite H. contortus. HEK293 hcDAF-12 lit1-tk-luc reporter, luminescence; 0% DMSO, 100% Δ7-dafachronic acid. activation, % at 6.8 µM. hit rate 1.4% among 370,000;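 active means activation above the mean of all tested compounds plus 3 SD, cut at about 5.5% in these data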;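 further: 100% = response to 3 µM Δ7-dafachronic acid high control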
hgDAF12 ag – hgDAF-12 agonism, confirmation assay | shares compounds with hgDAF-12 ag | HEK293 GAL4-hgDAF12 luciferase reporter, agonist mode; percent of butyrate response | activation, % at 6.8 µM | hit rate 80% among 3,300 | AID 743050;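 active means mean activation over triplicate wells above the hit cutoff derived from the earlier primary screen, cut at about 11% in these data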;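 further: 0% = DMSO low control and 100% = 2 mM sodium butyrate high control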
LXR ag 2 – LXR-beta agonism as DAF-12 counter-screen | shares compounds with hgDAF-12 ag | HEK293 Gal4-LXR luciferase reporter, 24 h | activation, % at 6.8 µM | 3,300 tested, under 10 active;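 active means mean activation of the triplicate above a set limit carried over from the primary screen, none filed active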
* marks the source's active call; other numbers are inactive results; · = no result given. Sampled rows, rich in hits. Any-hit rate of the full collection: about 4.1%.

SMILES	DAX1 inh-1	ssDAF-12 act	DAX1 inh-2	hgDAF-12 ag	hcDAF12 agonist	hgDAF12 ag	LXR ag 2
COc1ccc(/C(N)=N/OC(=O)c2ccco2)cc1OC	2	0	3	18*	2	13*	0
Cc1cc2sc(NC(=O)c3ccco3)nc2cc1Cl	2	-1	3	14*	4	20*	1
COc1ccc(-c2coc3cc(O[C@@H]4O[C@H](CO)[C@@H](O)[C@H](O)[C@H]4O)ccc3c2=O)cc1	2	0	3	8	6	·	·
Clc1cccc(CNc2ccn3nc(-c4cccc(Cl)c4)cc3n2)c1	·	0	1	13*	3	9	0
COCCn1c(C)cc(C(=O)CSc2nc3ccccc3s2)c1C	-3	-2	-1	-7	-2	·	·
CCOc1ncccc1C(=O)OCc1ccc(C(=O)OC)cc1	1	1	1	15*	3	12*	0
COc1ccc(Cc2nnc(NC(=O)C(C)(C)C)s2)cc1	0	-2	0	-1	-2	·	·
Cc1cc(NC(=O)OC2CCCCC2)ccc1[N+](=O)[O-]	1	0	1	17*	2	14*	1
CCCCNC(=O)C1CCCN1C(=O)Nc1cc(Cl)cc(Cl)c1 (configuration not stated)	·	1	1	0	-2	·	·
COc1ccc(NC(=O)Nc2cccs2)cc1Cl	0	0	0	6	2	·	·
Cc1ccc(-n2c(SCC(=O)c3ccccc3Cl)nnc2-c2cnccn2)cc1	·	0	2	1	-1	·	·
O=C1NC(=Nc2ccccc2)S/C1=C/c1cccs1	3	0	1	15*	3	10	0
O=C(/C=C/Nc1ccc(Oc2ccccc2)cc1)c1ccco1	1	1	3.8*	13*	4	23*	1
CCC(=O)Nc1nc2ccc3sc(C)nc3c2s1	2	-2	0	0	1	·	·
O=C(c1cc(-c2ccc(O)cc2)on1)N1CCCC1	2	1	3	15*	5	13*	1
COCC(=O)/C=C1\Sc2ccccc2N1C	-1	-1	0	-16	-3	·	·
CCOc1ccccc1C(=O)Nc1ccc(C(=O)NCC2COc3ccccc3O2)cc1 (configuration not stated)	·	-1	-1	-5	-3	·	·
c1ccc(C2Oc3ccccc3C3CC(c4cccs4)=NN32)cc1 (configuration not stated)	2	1	1	16*	6	10	0
Cc1ccc(-c2nn(-c3ccccc3)cc2C=O)o1	1	0	4	13*	3	10	0
CC(=O)c1c(C)[nH]c(C(=O)Nc2ccc(Cl)cc2)c1C	1	0	1	9	4	·	·
Cc1ccc(NC(=O)N2CCC(c3ccccc3)C2)cc1C (configuration not stated)	5.8*	0	3.6*	15*	3	19*	1
CCNC(=O)N(C)[C@H]1C[C@H]2c3[nH]c4cccc(-c5cccc(F)c5)c4c3CCN2C(=O)[C@H]1[C@H](C)O	·	-2	-2	6	-5	·	·
CCOC(=O)c1c(S(=O)(=O)NCC(=O)NCc2ccc(C)cc2)c(C)n(C)c1C	-1	-1	0	2	-1	·	·
CCOC(=O)c1c(C)[nH]c(C(=O)CSc2nccc(C)n2)c1C	1	-1	1	10	1	·	·
N#Cc1ccc(/C=C2\CC3(OC(=O)C4CCCC4)CCCN2C3)cc1 (configuration not stated)	·	-1	0	7	-2	·	·
COCCNC(=O)c1noc2c1CCc1cc(OC)ccc1-2	1	1	2	14*	2	12*	1
O=C(Nc1ccc2c(c1)CCC2)c1cnccn1	3	0	4.4*	17*	3	15*	1
CCOC(=O)C(=O)N=Nc1c(O)n(C)c2ccccc12	1	-1	1	-1	3	·	·
COc1ccc2ccccc2c1C=Nn1c(-c2n[nH]c3c2CCC3)n[nH]c1=S	·	-1	1	0	-1	·	·
